Experimental data from PubChem BioAssay (NCI).
Several values for one entry are separate records, joined by “and”; a condition that tells them apart may be missing. Identical values can stand only once. The panel holds about 83,000 compounds, 20% with a hit somewhere; the sample as a whole holds those more often.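 Plates (96-well) were seeded with cells, treated with compound at one concentration, and incubated for 48 hours before percent growth was determined.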 Activity calls are given as the source filed them. The calls were made as follows: active = growth percent below 10; inactive = the rest.

tested on: MDA-MB-468 breast; assay: NCI-60 one-dose screen, 48 h (100 = growth as untreated, 0 = no growth, -100 = all killed); conditions: 10 µM unless noted

SMILES | growth
O=C(CN1CCN(c2cc3c(cc2F)c(=O)c(C(=O)O)cn3C2CC2)CC1)Nc1ccc(C(=O)/C=C/c2ccccc2)cc1 | 33.8% (inactive)
CCCCCCCCCCCCC1CCCC(C)C1 (stereo not given) | 111% (inactive)
Cc1oc2nc[nH]c(=O)c2c1C(=O)/C=C/c1ccc(Cl)cc1Cl | 86.7% (inactive)
CCO/C=C1\SC(=S)N(c2cccc(C)c2)C1=O | 102% (inactive)
CCc1nn2c(-c3cc(OC)c(OC)c(OC)c3)c(-c3cc(OC)c(OC)c(OC)c3)nc2s1 | 49.3% (inactive)
O=c1ncc(-c2ccc(C(F)(F)F)cc2)c(NC2CCCCCC2)[nH]1 | 11.8% (inactive)
NC(=O)c1c(NC(=O)c2ccc3ccccc3c2)sc2c1CCC(=O)C2 | 85.8% (inactive)
Oc1c(Cl)cc(Cl)c2ccc(CN3CCCCC3)nc12 | 29.3% (inactive)
O=C(Nc1cccc(Cl)c1)c1cc([N+](=O)[O-])ccc1O | 31.3% (inactive)
COc1ccc(-c2oc3cc(O)cc(O)c3c(=O)c2OC)cc1O | -3.48% (active)
CCC[S@@](=O)c1ccc2nc(NC(=O)OC)[nH]c2c1 | 68.5% (inactive)
CNC(=O)c1nn(C)c2c1C(C)(C)Cc1cnc(Nc3ccc(N4CCN(C)CC4)cc3)nc1-2 | -13.4% (active)
CN(CC(=O)N(Cc1ccc(C2CCCCC2)cc1)c1ccc(C(=O)O)cc1)S(=O)(=O)c1c(F)c(F)c(F)c(F)c1F | -86.6% (active)
COc1ccc(/C=N/NC(=O)c2c(N)nn(C)c2Nc2ccccc2)cc1Oc1ccccc1 | 66.6% (inactive)
Nc1ncnc2c1ncn2C1OC(CO)C(O)C1O (stereo not given) | 116% (inactive) and -13.3% (active)
COc1cc(-c2c(-c3ccccc3)c[nH]c2C(=O)NCCCO)c(OC)c2c1OCO2 | 102% (inactive)
CCN(CC)CCNc1ccc(C)c2sc3cc(C)ccc3c(=O)c12 | 66.5% (inactive)
COc1cc2nc(N3CCC[C@@H](NC(=O)C4COc5ccccc5O4)C3)nc(N)c2cc1OC (stereo not given in full) | 108% (inactive) and 103% (inactive)
COC1/C=C/OC2(C)Oc3c(C)c(O)c4c(O)c(c(/C=N/Nc5ccc([N+](=O)[O-])cc5[N+](=O)[O-])c(O)c4c3C2=O)NC(=O)C(C)=C/C=C/C(C)C(O)C(C)C(O)C(C)C(OC(C)=O)C1C (stereo not given) | -54.5% (active)
CCCN1CN2C(=O)N3CN(CCC)CN4C(=S)N(C1)C2C34 (stereo not given) | 107% (inactive)
C=C(C)[C@@H]1CC[C@]2(C(=O)N3CCN(C)CC3)CC[C@]3(C)[C@H](CC[C@@H]4[C@@]5(C)CC[C@H](OP(=O)(OCC)OCC)C(C)(C)[C@@H]5CC[C@]43C)[C@@H]12 | 76.2% (inactive)
CCCCCCCCCCCCCC[n+]1ccc(C)cc1 | -29.9% (active)
N#C/C(=C/c1c(O)ccc2ccccc12)C(N)=O | 97.3% (inactive)
O=C(N/N=C/c1cc2ccccc2c2ccccc12)c1cc(O)c(O)c(O)c1 | 64.9% (inactive)
Cc1ccc(Nn2c(SCC(=O)Nc3nc(-c4ccccc4)cs3)nc(C)c2C)cc1 | 17.7% (inactive)
